The text below walks through data of PubChem BioAssay AID2315 (National Center for Advancing Translational Sciences (NCATS), 2010).

About 27,000 (9.3%) of roughly 290,000 compounds were called active. Cut-off read from the data, not from the text of the source: active = inhibition mostly above about 28% (no sharp cut-off); inactive = mostly below about 43%. What follows is part of a selection rich in actives, with near analogues and random picks from the rest.

A short description of this test: A qHTS for Small Molecule Inhibitors of Shiga Toxin. For inhibition: 0% is about no effect. As to conditions: Vero cells, Shiga toxin protein synthesis inhibition reporter; at 38.7 µM, stronger effect = higher value.
In the case of `CC(C(=O)NC1CCCCC1)N1C(=O)c2cccc3cccc1c23` (stereo unspecified), the inhibition is -6.55% (inactive).
Consider `CC(=O)Nc1ccc(Oc2ccc3c(c2)C(=O)NC3=O)cc1`, for which the inhibition is -7.33% (inactive).
For the compound `COc1ccc(OC)c(NC(=O)CN(C)CCOc2ccc(Br)cc2)c1`, the inhibition is -23.8% (inactive).
The value for `Cc1ccc(NC(=S)NCCN2CCOCC2)cc1` was -3.76% (inactive); that for `O=C(CCC1CCCN(C(=O)c2ccc(F)c(F)c2)C1)N1CCN(c2ccccn2)CC1` (stereo unspecified) was -25.9% (inactive); that for `O=C(NCCCc1ccccc1)C1CCC(=O)N(CCc2ccc(Cl)cc2)C1` (stereo unspecified) was 35.2% (active).
For `CCOc1cccc(/C=C/c2ccc3ccccc3n2)c1OC(C)=O`, the inhibition was 50.8% (inactive).
As for `CC(C)(C)c1ccc(C(=O)CSc2ncn[nH]2)cc1`, the inhibition is 63.4% (active).
Turning to `O=C(Nc1nc2ccc([N+](=O)[O-])cc2s1)c1ccc(S(=O)(=O)N2CCCc3ccccc32)cc1`, the inhibition was -9.77% (inactive).
Next, `CC(C)C(=O)Nc1c2c(nn1-c1ccccc1)CSC2`: -0.685% (inactive); `O=C(O)c1ccc(N=NN2CCOCC2)cc1`: 38.4% (active); `CCOc1ccc(N(CC(=O)NCCOc2ccccc2OC)S(=O)(=O)c2ccccc2)cc1`: 21.1% (inactive).
Next, `COC(=O)c1ccc(OC(=O)c2cnccn2)cc1`: -3.05% (inactive); `C=CCN(c1ccc(C(=O)Nc2cc(C)cc(C)c2)cc1)S(C)(=O)=O`: 1.49% (inactive); `CC(C)c1cc(C(=O)N/N=C/c2ccoc2)c(O)c(C(C)C)c1`: 4.23% (inactive).
Consider `CC(C)(C)c1ccc(Oc2ccc(N)cc2)cc1`, for which the inhibition was -23.2% (inactive).
Next, `COc1cc(C2C(C(=O)c3ccco3)=C(O)C(=O)N2c2cc(C)on2)ccc1OCc1ccccc1` (stereo unspecified): -4.72% (inactive); `CCn1c(=O)c(=O)[nH]c2c(=O)oc3ccc(S(=O)(=O)Nc4ccc(OC)cc4)cc3c21`: -7.69% (inactive); `Cc1ccc(CC2CC(=O)N(c3cc(C)ccc3C)C2=O)cc1` (stereo unspecified): -11.4% (inactive).
Next, `Cc1ccccc1C(=O)N1CCC(C(=O)Oc2ccc(C#N)cc2)CC1`: -13.3% (inactive).
Turning to `CC1CN(C(=S)Nc2ccc(Br)cc2Cl)CC(C)O1` (stereo unspecified), the inhibition is -7.71% (inactive).
The value for `O=C1CCC(C(=O)N2CCN(c3ccccc3Cl)CC2)CN1CC1CCCCC1` (stereo unspecified) was -2.81% (inactive); that for `Cc1ccc(C)c(N2CCN(C(=O)CCCCCn3c(=S)[nH]c4ccc(N5CCOCC5)cc4c3=O)CC2)c1` was 1.81% (inactive); that for `COc1ccc(-c2cc(C(=O)NC(Cc3c[nH]c4ccccc34)C(=O)O)c(C)o2)cc1OC` (stereo unspecified) was 29.3% (active).
For the compound `Cc1c(C(=O)N2CCCC2)c(S(=O)(=O)NCC(C)c2ccccc2)c(C)n1C` (stereo unspecified), the inhibition was -3.94% (inactive).
`CCOc1ccc(N(C)S(=O)(=O)c2cnc[nH]2)cc1`: the inhibition is 10.4% (inactive).
Next, `O=C(NCc1cccc(Cl)c1)C1CCN(c2nnc(N3CCCC3=O)s2)CC1`: -4.8% (inactive); `COc1ccc2[nH]cc(CCN3C(=O)c4ccc(C(=O)O)cc4C3=O)c2c1`: 60.8% (active).
Turning to `COc1ccc(CCc2nc(-c3cccs3)no2)cc1`, the inhibition was 120% (active).
Next, `CCN1CCN(C(=O)C2CCCN(S(=O)(=O)c3ccc(OC)c(OC)c3)C2)CC1` (stereo unspecified): 11.9% (inactive); `C/C(=N\Nc1cccc(C(=O)O)c1)c1ccc2c(c1)Nc1ccccc1S2`: 77.7% (active); `C/C(=N\NC(=O)Cc1ccc(F)cc1)c1ccc(F)cc1`: 11.6% (inactive).
As for `COc1cc(Cl)ccc1OCc1cc(C(=O)N2CC[C@@H]3CCCC[C@H]3C2)no1`, the inhibition was 120% (active).
Next, `CC[C@H](C)[C@H](NC(=O)[C@H](CCCNC(=N)N)NC(=O)[C@H](CCCNC(=N)N)NC(=O)[C@H](CC(C)C)NC(=O)[C@H](Cc1ccccc1)NC(=O)CNC(=O)CNC(=O)[C@@H](N)Cc1ccc(O)cc1)C(=O)N[C@@H](CCCNC(=N)N)C(=O)N1CCC[C@H]1C(=O)N[C@@H](CCCCN)C(=O)N[C@@H](CC(C)C)C(=O)N[C@@H](CCCCN)C(=O)N[C@@H](Cc1c[nH]c2ccccc12)C(=O)N[C@@H](CC(=O)O)C(=O)N[C@@H](CC(N)=O)C(=O)N[C@@H](CCC(N)=O)C(=O)O`: -7.4% (inactive); `Nc1nc(SCc2cccc(Br)c2)n[nH]1`: 14.2% (inactive); `Cc1cccn2cc(-c3cccc(S(=O)(=O)N4CCCCC4)c3)nc12`: 15.3% (inactive).
Take `COc1ccc(/C(C)=N/NC(=O)c2ccc3nc[nH]c3c2)cc1`: the inhibition is -11.9% (inactive).
As for `CC(C)CNC(=O)C(=O)NCc1ccccc1`, the inhibition was 15.5% (inactive).
`CCC(=O)OCCNc1nc(-c2ccccc2)nc2ccccc12`: the inhibition is -14.7% (inactive).
Consider `Cc1ccc(S(=O)(=O)N(NC2=NS(=O)(=O)c3ccccc32)C(=O)c2ccccc2)cc1`, for which the inhibition was -6.05% (inactive).
Next, `O=c1c2c(nc3nc[nH]n13)CCC2`: 11.8% (inactive); `Cc1nnc2sc(-c3ccco3)nn12`: -4.02% (inactive); `Cc1cc(C)nc(N2CCC(C(=O)Nc3ccc4c(c3)OCCO4)CC2)n1`: 51.5% (inactive).
For the compound `COc1cccc(NC(=O)c2cc(S(=O)(=O)N3CCc4ccccc43)cn2C)c1`, the inhibition was 7.48% (inactive).
Regarding `COCCNc1nc(N)c([N+](=O)[O-])c(N2CCCCCC2)n1`, the inhibition is 6.83% (inactive).
The value for `COc1ccc2c(CC(=O)N3CCc4cc(OC)c(OC)cc4C3)coc2c1` was -3.55% (inactive).
For the compound `CC(=O)Nc1ccc(C(=O)Nc2nc(-c3cc(C)n(Cc4ccccc4)c3C)cs2)cc1`, the inhibition is -6.21% (inactive).
The value for `COCCNC(=O)c1ccccc1-c1nc(-c2ccccc2Cl)no1` was 79.4% (active); that for `CC(C)(C)c1cc[n+](-c2[nH]c(=O)sc2/C=N/N=C(\[O-])c2ccccc2)cc1` was 25.8% (inactive).
With `Cc1cc(=O)n2nc(N3CCCC(C(=O)NCc4cccc(Cl)c4)C3)sc2n1` (stereo unspecified), the inhibition is 10.1% (inactive).
Next, `CCOc1ccc(/C(O)=C2\C(=O)C(=O)N(c3ccc(OC)cc3)C2c2ccccc2[N+](=O)[O-])cc1` (stereo unspecified): 26.8% (active).
Regarding `O=C(NCCCN1CCCCC1)C1CCCN(c2ncnc3c2nc2n3CCCCC2)C1` (stereo unspecified), the inhibition was 4.24% (inactive).
Take `COc1ccc(NS(=O)(=O)c2cc3c(cc2C)N(C(C)=O)CCO3)cc1`: the inhibition is 0.181% (inactive).
Next, `CC(C)C(=O)Nc1cccc(C(=O)Nc2ccc3c(c2)OCO3)c1`: 143% (active).
The value for `CCN1CCCC1CNC(=O)c1cc2cc(OC)c(OC)cc2[nH]1` (stereo unspecified) was -5.24% (inactive); that for `COc1ccccc1C(=O)NC(CCSC)C(=O)NNC(=O)c1csc(N2CCOCC2)n1` (stereo unspecified) was -15.3% (inactive); that for `COc1ccc(/C=C/c2c(-c3cccc(C)c3)oc3ccc(-c4ccc5c(c4)OCO5)cc23)cc1` was -4.7% (inactive).
`O=C(Nc1nnc(S(=O)(=O)N2CCOCC2)s1)c1cccc(Br)c1`: the inhibition is 31.4% (active).
The value for `CC(C)c1ccc(NC(=O)Cn2ncc3ccccc32)cc1` was 74.2% (active); that for `CCOC(=O)Cn1c(O)c(N=NC(=O)CNC(=O)Cc2ccccc2)c2ccccc21` was 13.1% (inactive); that for `COc1ccc2c(C(=O)c3ccc(C)cc3)n(CCC(N)=O)[n+]([O-])c2c1` was 7.71% (inactive).
For `COc1ccccc1-c1nnc(NC(=O)c2cccc(N3C(=O)CCC3=O)c2)o1`, the inhibition was -10.7% (inactive).
The value for `COc1ccc(NC(=O)CN2C(=O)COc3ccc(S(=O)(=O)N4CCOCC4)cc32)cc1` was -3.8% (inactive); that for `Cc1cccnc1CC(C)NC(=O)c1cc(COc2cncc(Cl)c2)on1` (stereo unspecified) was 47.9% (active).
`COCCCNC(=O)CN1C(=O)CSc2ccc(S(=O)(=O)N3CCOCC3)cc21`: the inhibition was 15.9% (inactive).
With `CN(Cc1ccccc1)C(=O)c1cccc(C(=O)N(C)Cc2ccccc2)c1`, the inhibition is -2.11% (inactive).
Consider `COc1cccc(C(=O)Nc2ccc(N3CCCC3)cc2)c1`, for which the inhibition was 47.9% (active).
Regarding `CCc1ccc(S(=O)(=O)Nc2cc3c(cc2N2CCCCC2)n(C)c(=O)c(=O)n3C)cc1`, the inhibition is -14.2% (inactive).
Next, `CCc1ccc(-c2cc(C(=O)NCc3ccco3)c3ccccc3n2)s1`: 41.4% (inactive); `CC(C)(c1ccccc1)c1ccc(OCCN2CCCC2)cc1`: -9.76% (inactive); `Cc1ccc(S(=O)(=O)N(C)C)cc1NC(=O)COC(=O)C1COc2ccccc2O1` (stereo unspecified): -6.06% (inactive).
Consider `COc1cccc(-n2c(SCC(=O)c3c[nH]c4ccccc34)nc3ccccc3c2=O)c1`, for which the inhibition is -9.99% (inactive).
Turning to `CCN(Cc1ccccc1)C(=O)CN1C(=S)NC(C)(C)CC1C` (stereo unspecified), the inhibition is -3.94% (inactive).
Turning to `CN(C)Cc1c(C#N)c2ccccc2n1C`, the inhibition is -25% (inactive).
On to `COC(=O)c1cc(S(=O)(=O)NCC2CCN(Cc3ccc(Cl)cc3)CC2)cn1C`, for which the inhibition is -0.168% (inactive).
Next, `Nc1nc(NCC2CCCO2)nc(Nc2ccccc2F)c1[N+](=O)[O-]` (stereo unspecified): 3.33% (inactive); `CCOc1ccc(C2/C(=C(/O)c3ccc4c(c3)CC(C)O4)C(=O)C(=O)N2CCCn2ccnc2)cc1` (stereo unspecified): 14.2% (inactive); `Cc1ccc(C(=O)NCCNC(=O)c2cnccn2)cc1`: 3.15% (inactive).
As for `COc1ccc(C2/C(=C(/O)c3ccc4c(c3)CC(C)O4)C(=O)C(=O)N2Cc2ccncc2)cc1` (stereo unspecified), the inhibition was 21.4% (inactive).
The value for `CCSc1ncc(Cl)c(C(=O)Nc2cc(C)ccc2C)n1` was -1.29% (inactive); that for `O=C(O)c1cccc(N2C(=O)Nc3ccccc3N2O)c1` was 11.8% (inactive).
On to `O=C(c1cc(-c2ccc(Cl)cc2)on1)N1CCN(c2ccccc2)CC1`, for which the inhibition was 67.5% (active).
Take `O=C(/C=C/c1ccc2c(c1)OCCO2)c1ccc(O)cc1`: the inhibition was 56.9% (active).
Next, `Cc1cc(C)cc(NC(=O)CCN2C(=O)c3ccccc3C2=O)c1`: -3.25% (inactive); `Cn1cc(Cl)c(C(=O)NNC(=S)Nc2cccc(Cl)c2)n1`: 49.5% (active).
Regarding `CCOC(=O)C1C/C(=C\C(C)=O)c2cccc(C(F)(F)F)c2O1` (stereo unspecified), the inhibition entry was “inactive”.
Next, `CN(c1ccccc1)S(=O)(=O)c1cc(C(=O)Nc2nc3ccccc3[nH]2)ccc1Cl`: 55.5% (inactive); `CCCCC(CC)CNCc1cccn1CCN1CCOCC1` (stereo unspecified): -23.2% (inactive).
Next, `O=S(=O)(NCC1CN(S(=O)(=O)c2ccc3c(c2)OCCO3)C1)c1c(F)cccc1F`: -12.4% (inactive); `O=C(N/N=C/c1coc2ccccc2c1=O)c1cc2ccccc2o1`: -15.3% (inactive).
For the compound `c1ccc(-c2nnc(SCc3nc4ccccc4[nH]3)o2)cc1`, the inhibition was 36.1% (inactive).
With `O=C(CCOc1ccccc1)NCc1ccccc1`, the inhibition is -3.66% (inactive).
Regarding `COCCNC(=O)c1ccc(N2CCC3(CC2)OCCO3)c([N+](=O)[O-])c1`, the inhibition is 7.01% (inactive).
For the compound `Cc1c(C(N)=O)sc2ncn(CCOc3ccccc3)c(=O)c12`, the inhibition was 59.8% (inactive).
Next, `CCCc1ccc(-c2csc(NC(=O)Cc3cccs3)n2)cc1`: 13% (inactive); `CCCn1c(C)cc(/C=C(\C#N)C(=O)OCC(=O)Nc2cc(OC)c(OC)c(OC)c2)c1C`: 32.6% (active).
